# Out of some 400,000 compounds screened, about 13,000 (3.2%) were called active. Inconclusive results (about 18%) are left out. Calls come from the whole dose curve; as a rule, active = well fitted cell-killing curve with a large enough effect; inconclusive = small, poorly fitted or top-dose-only effect, or effect the other way; inactive = flat fitted curve, though single readings scatter. This excerpt belongs to a sample that is enriched for actives.
# Assay: qHTS assay for MDR1-selective chemotherapeutics: Primary screen using the drug-selected MDR subline cells KB-V1; note: nearly all actives have a fitted effect of over 60% in size
# Details: KB-V1 MDR cells viability, CellTiter-Glo, 72 h; series mostly up to 46.1 µM; activity change, negative = cytotoxicity: at the top concentration
# Summary of the method: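 KB-V1, DMEM (no phenol red) + 10% FBS; cpd pin-transferred, titration series; 72 h, 37 degrees C; CellTiter-Glo, luminescence. Data normalized, curve-fit.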
# % is set by controls: 0 for no effect and ±100 for the full control effect; potency is the fitted concentration of half-maximal effect.
SMILES,"activity change, negative = cytotoxicity",Potency
O=C1NC(O)CCN1C1CC(O)C(CO)O1 (configuration not stated),3.08% (inactive),–
COc1cc(NC(=O)Cn2nc(-c3ccc(C)c(C)c3)ccc2=O)cc(OC)c1,8.58% (inactive),–
c1ccc(CCc2nc(-c3ccncc3)no2)cc1,3.7% (inactive),–
CCCC(C(=O)n1nc(C)cc1C)C(NS(=O)(=O)c1ccc(C)cc1)c1ccccc1 (configuration not stated),–,23.1 µM (active)
COc1cc(N=Cc2c(O)[nH]c3ccccc23)cc(OC)c1OC,–,4.11 µM (active)
CCN(CC)S(=O)(=O)c1ccc(N2CCOCC2)c(NC(=O)C2COc3ccccc3O2)c1 (configuration not stated),0% (inactive),–
COC(=O)c1ccc2nc(-c3ccc(F)cc3)c(Cc3ccc(C)cc3)n2c1,–,9.2 µM (active)
Cc1ccc(NC(=O)N2CCC(C(=O)NCc3ccc(F)cc3)CC2)cc1,–,18.4 µM (active)
CC(=O)c1c(N2CCN(c3ccc(F)cc3)CC2)nc(=S)n(-c2ccccc2)c1C,-5.35% (inactive),–
CC(=O)c1ccc(NC(=O)CSc2nc(-c3ccccc3F)nc3c2c(=O)n(C)c(=O)n3C)cc1,27.3% (inactive),–
COc1ccc(/C=C/C(=O)Nc2ccc3c(c2)OCCO3)cc1OC,–,20.6 µM (active)
C[C@H](CO)N1C[C@H](C)[C@@H](CN(C)Cc2ccc3c(c2)OCO3)OCc2cnnn2CCCC1=O,25.2% (inactive),–
CCN(CC)C(=O)C1CCCN(Cc2cccc(Cl)c2)C1 (configuration not stated),-18.5% (inactive),–
CC(C)c1nc2ccc(C(=O)O)cc2[nH]1,-8.64% (inactive),–
O=C(COC(=O)Cc1ccc(Cl)cc1Cl)NCc1ccco1,12.7% (inactive),–
COc1ccc(OC)c(NC(=O)C2CCCN2S(=O)(=O)c2ccc3c(c2)CC(C)N3C(C)=O)c1 (configuration not stated),-6.15% (inactive),–
CCOc1ccc(NC(=O)c2ccccc2NS(C)(=O)=O)cc1,-0.444% (inactive),–
CCOc1cc(C(C(=O)NCC2CCCO2)N(C(=O)Cn2nnc3ccccc32)c2cccc(OC)c2)ccc1O (configuration not stated),-0.512% (inactive),–
COc1ccc(C(=O)NCC(c2ccc(N(C)C)cc2)N2CCc3ccccc32)c(OC)c1 (configuration not stated),14.2% (inactive),–
CC(C)OC(=O)CC(=O)CC(O)c1cccc([N+](=O)[O-])c1 (configuration not stated),1.32% (inactive),–
CC(C)CC(=O)N=C1SC2CS(=O)(=O)CC2N1CCc1ccccc1 (configuration not stated),–,13 µM (active)
COc1ccccc1CC1(C)C(=O)Nc2ccc(OC(F)(F)F)cc21 (configuration not stated),22.6% (inactive),–
O=C(Nc1nc(-c2ccc3c(c2)OCO3)cs1)c1ccncc1,–,2.59 µM (active)
COc1ccc(CC(N)c2csc(NC(=O)NC(c3ccccc3)c3ccccc3)n2)cc1 (configuration not stated),3.62% (inactive),–
Cc1ccc(S(=O)(=O)N(C)C)cc1NC(=O)COC(=O)/C=C/c1cccs1,14.3% (inactive),–
COc1cccc(CNC(=O)c2cccnc2Sc2ccc(Cl)cc2)c1,18.3% (inactive),–

SMILES,"activity change, negative = cytotoxicity",Potency
C[C@@H]1CN([C@H](C)CO)C(=O)c2cc(-c3ccc(F)cc3)cnc2O[C@H]1CN(C)C(=O)c1ccc(F)cc1,8.9% (inactive),–
OC[C@@H]1CN(C2CCCC2)C[C@H](n2cnc3c(NC4CCC4)ncnc32)O1,19.1% (inactive),–
COc1cccc2c1C(=O)c1c(O)c3c(c(O)c1C2=O)CC(O)(C(C)=NNC(=O)c1ccc(Cl)c(Cl)c1)CC3OC1CC(N)C(O)C(C)O1 (configuration not stated),–,23.1 µM (active)
CCCc1c(-c2ccccc2F)ncn1Cc1ccccc1OC,–,20.6 µM (active)
COc1ccccc1NC(=O)C1=C(C)Nc2ncnn2C1c1sccc1C (configuration not stated),0% (inactive),–
COc1cccc(C(=O)Nc2ccc3nc4n(c(=O)c3c2)CCCCC4)c1,-4.99% (inactive),–
O=C(NNC(=O)c1ccc(-c2ccccc2)cc1)Nc1ccccc1,-17% (inactive),–
Nc1c(C(=O)Nc2ccc3c(c2)OCCO3)nnn1Cc1ccccc1,-12.8% (inactive),–
CCCNC(=O)C1(C)CCN(Cc2csc(-c3ccc(Cl)cc3)n2)C1 (configuration not stated),1.9% (inactive),–
COc1ccc(N(Cc2ccccc2)S(=O)(=O)c2cccc(C(=O)O)c2)cc1,-6.55% (inactive),–
COC(=O)C(Cc1c[nH]c2ccccc12)NC(=O)CCNC(=O)c1ccco1 (configuration not stated),27.7% (inactive),–
CC(C)c1ccc(-c2noc(C3CCCN(S(C)(=O)=O)C3)n2)cc1 (configuration not stated),–,18.4 µM (active)
Cc1cc(C)cc(NC(=O)CSc2ccccc2)c1,0% (inactive),–
COc1ccc(CSc2nc(N3CCOCC3)c3c(c2C#N)CC(C)(C)OC3)cc1,-7.53% (inactive),–
CCCCNC(=O)CSc1nc2ccc(NC(=O)CSc3nnc(N)s3)cc2s1,6.17% (inactive),–
COc1cccc(/C=C/C(=O)Nc2ccc3c(c2)OCCO3)c1,-8.07% (inactive),–
COc1ccc(S(=O)(=O)N2CCOCC2)cc1NC(=O)CC1CC2CCC1C2 (configuration not stated),-15.9% (inactive),–
COc1cccc(OCC(=O)NCCS(=O)(=O)N2CCN(c3ccccc3)CC2)c1,-0.223% (inactive),–
COc1ccc(C2CC(=O)N(Cc3ccccc3C)c3c2c(C)nn3-c2nc(C)cc(C)n2)c(OC)c1 (configuration not stated),-1.08% (inactive),–
COc1ccccc1CCNS(=O)(=O)c1cn(C)nc1C,14.6% (inactive),–
CCN(CC(=O)Nc1ccc2c(c1)OCCO2)Cc1cc(=O)oc2cc(C)c(C)cc12,–,5.17 µM (active)
O=C1c2ccccc2C(=O)c2c1cccc2N1CCN(C/C=C/c2ccccc2)CC1,-4.28% (inactive),–
CCC(=O)N1CCC(C)(C(=O)Nc2cc(OC)c(OC)c(OC)c2)C1 (configuration not stated),5.6% (inactive),–
Clc1ccc(CN2CCCCCC2)cc1Cl,-11.5% (inactive),–
Cc1c(NC(=O)COC(=O)/C=C/c2cccc(F)c2)c(=O)n(-c2ccccc2)n1C,6.17% (inactive),–
CC1(C(=O)NS(=O)(=O)c2ccccc2)CCN1C(=O)C1CCCCC1 (configuration not stated),3.98% (inactive),–

# — PubChem BioAssay AID1347076 (National Center for Advancing Translational Sciences (NCATS), 2019)
